Reference: PubChem BioAssay (NCATS)
Results filed as inconclusive are left out. Calls of active or inactive are those of the source. Calls follow the shape of the dose curve; as a rule, active = well fitted curve in the direction sought with a large enough effect; inconclusive = small, poorly fitted or top-dose-only effect, or another doubt; inactive = no such curve, though single readings can be large; an effect the other way counts as inactive or inconclusive.

How the values were obtained:
[1] = Cellular Toxicity (caspase-3) Mesangial (AID 660); conditions: mesangial cells, normalized: DMSO 0%, 100 µM tamoxifen 100%; at 91.7 µM (top of the series);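 also: cells exposed to compound for 16 h before the caspase read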
In short: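 Human renal glomerular mesangial cells (1000/well) were treated with compounds for 16 h at 37 °C in complete medium, then caspase 3/7 activity was read by Caspase-Glo luminescence. Data were normalized to DMSO and 100 uM tamoxifen; AC50 from Hill fits.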

[2] = Cellular Toxicity (caspase-3) SK-N-SH (AID 661);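 also: 0% = DMSO basal and 100% = 10 µM staurosporine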
In short: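 SK-N-SH human neuroblastoma cells (1500/well) were treated with compounds for 16 hr at 37 °C in complete medium; caspase 3/7 activity was read by Caspase-Glo luminescence. AC50 came from Hill fits of data normalized to DMSO and 10 uM staurosporine.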

[3] = Cellular Toxicity (caspase-3) H-4-II-E (AID 663); conditions: H-4-II-E rat hepatoma, scaled: DMSO 0%, 100 µM tamoxifen 100%; at 92.2 µM (top of the series);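 also: cells exposed to compound for 16 hr before readout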
In short: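 Apoptosis induction is scored as increased luminescence from caspase 3/7 substrate cleavage in rat hepatoma H-4-II-E cells exposed to compound for 16 hr. Activity is scaled between DMSO and 100 uM tamoxifen.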

[4] = Cellular Toxicity (caspase-3) Hek293 (AID 664); conditions: HEK293 caspase-3 activation, DMSO = 0%, 100 µM tamoxifen = 100%; at 92.2 µM (top of the series);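 also: cells exposed to compound for 16 h at 37 °C before readout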
In short: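 HEK293 cells were exposed to compounds in complete medium for 16 hr at 37 °C, then caspase-3/7 activity was read by Caspase-Glo 3/7 luminescence after 20 min at room temperature. Data normalized to DMSO and 100 uM tamoxifen; AC50 from Hill fits.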

[5] = Cellular Toxicity (caspase-3) N2a (AID 665);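 also: compound exposure lasted 16 h at 37 °C before readout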
In short: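 Mouse N2a neuroblastoma cells (1500/well) were treated with compounds for 16 h at 37 °C, then caspase-3/7 activity was read by Caspase-Glo luminescence after 1 h at room temperature. Data were normalized to DMSO and 10 uM staurosporine; AC50 from Hill fits.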

[6] = Cellular Toxicity (caspase-3) NIH 3T3 (AID 666);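 also: 0% = DMSO basal and 100% = 100 µM tamoxifen stimulation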
In short: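 Mouse NIH 3T3 fibroblasts (1000 cells/well) were treated with compound for 16 hr at 37°C in complete medium; caspase-3/7 activity was read by Caspase-Glo luminescence. Normalized to DMSO and 100 uM tamoxifen; AC50 from Hill fits.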

[7] = Cellular Toxicity (caspase-3) Renal Proximal Tubule (AID 667); conditions: Potency: caspase-3 activation;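 also: cells exposed to compound for 16 hours at 37 °C before detection; 0% = DMSO basal and 100% = 10 µM staurosporine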
In short: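 Luminescent caspase 3/7 signal from peptide-aminoluciferin cleavage measures apoptosis in freshly isolated rat kidney proximal tubule cells after 16 h compound exposure. Concentration-response data are normalized to DMSO and 10 uM staurosporine, and AC50 values come from Hill equation fits.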

[8] = molecular target: Cytochrome P450 3A4 (Homo sapiens) (UniProt P08684); experiment: qHTS Assay for Inhibitors and Substrates of Cytochrome P450 3A4 (AID 884); also: % is scaled to controls: 0 for no effect and ±100 for the full control effect; nearly all actives have a fitted effect of over 50% in size
In short: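 20 nM human CYP3A4 with 25 uM Luciferin-PPXE (at KM) in 200 mM KPO4, preincubated 10 min with compound; NADPH regeneration started a 60 min RT reaction. Luciferin detected by luminescence, normalized to 57 uM ketoconazole as full inhibition.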

[9] = Cell Viability - LYMP2-001 (AID 921);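 also: cells exposed to compound for 24 h at 37 °C; 0% = DMSO only and full inhibition = tetraoctylammonium bromide control wells; nearly all actives have a fitted effect of over 70% in size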
In short: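 CellTiter-Glo luminescence (intracellular ATP) after 24 hr compound exposure at 37 C, 2500 lymphoblastoid cells/well in complete medium. AC50 fitted with standard Hill equation; tetraoctylammonium bromide positive control.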

Chain of Cytochrome P450 3A4 (Homo sapiens) (P08684 whole entry, looked up): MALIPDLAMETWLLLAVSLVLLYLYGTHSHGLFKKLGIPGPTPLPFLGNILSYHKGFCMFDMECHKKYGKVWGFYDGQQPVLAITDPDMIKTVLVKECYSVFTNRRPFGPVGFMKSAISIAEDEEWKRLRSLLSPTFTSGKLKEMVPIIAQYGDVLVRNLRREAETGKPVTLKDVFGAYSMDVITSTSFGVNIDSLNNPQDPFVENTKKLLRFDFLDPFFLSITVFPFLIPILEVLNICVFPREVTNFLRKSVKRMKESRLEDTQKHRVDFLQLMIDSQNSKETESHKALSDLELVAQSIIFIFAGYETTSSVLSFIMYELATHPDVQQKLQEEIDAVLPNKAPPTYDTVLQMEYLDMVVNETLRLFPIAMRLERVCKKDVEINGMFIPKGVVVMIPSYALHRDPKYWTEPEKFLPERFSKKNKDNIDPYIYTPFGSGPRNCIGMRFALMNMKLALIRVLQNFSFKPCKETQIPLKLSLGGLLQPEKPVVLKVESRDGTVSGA

C=CCCCCCC
inactive: caspase-3 activation [1] 0.339% | outcome [2] | caspase-3 activation [3] 1.37% | caspase-3 activation [4] -0.874% | outcome [5] | outcome [6] | Potency [7] | Potency [8] | Potency [9]

COc1ccccc1[N+](=O)[O-]
inactive: caspase-3 activation [1] -1.05% | outcome [2] | caspase-3 activation [3] 0.0394% | caspase-3 activation [4] -0.651% | outcome [5] | outcome [6] | Potency [7] | Potency [8] | Potency [9]

C1CCCC1
inactive: caspase-3 activation [1] -0.162% | outcome [2] | caspase-3 activation [3] -0.556% | caspase-3 activation [4] 0.0682% | outcome [5] | outcome [6] | Potency [7] | Potency [8] | Potency [9]

CC(C)c1ccccc1
inactive: caspase-3 activation [1] -1.25% | outcome [2] | caspase-3 activation [3] 0.504% | caspase-3 activation [4] -0.725% | outcome [5] | outcome [6] | Potency [7] | Potency [8] | Potency [9]

CC(O)CC(C)O (stereo not drawn)
inactive: caspase-3 activation [1] 0.0132% | outcome [2] | caspase-3 activation [3] 1.09% | caspase-3 activation [4] -0.296% | outcome [5] | outcome [6] | Potency [7] | Potency [8] | Potency [9]

CC(=O)c1ccccc1[N+](=O)[O-]
inactive: caspase-3 activation [1] -0.0773% | outcome [2] | caspase-3 activation [3] 0.797% | caspase-3 activation [4] 1.17% | outcome [5] | outcome [6] | Potency [7] | Potency [8] | Potency [9]

CCCCC(=O)N(C)C
inactive: caspase-3 activation [1] 0.37% | outcome [2] | caspase-3 activation [3] -1.29% | caspase-3 activation [4] 1.13% | outcome [5] | outcome [6] | Potency [7] | Potency [8] | Potency [9]

CC(=O)Nc1cccc(N)c1
inactive: caspase-3 activation [1] 0.0656% | outcome [2] | caspase-3 activation [3] 0.403% | caspase-3 activation [4] 0.134% | outcome [5] | outcome [6] | Potency [7] | Potency [8] | Potency [9]

CN(C)c1cccc(O)c1
inactive: caspase-3 activation [1] 1.93% | outcome [2] | caspase-3 activation [3] 2.04% | caspase-3 activation [4] 0.706% | outcome [5] | outcome [6] | Potency [7] | Potency [8] | Potency [9]

NC(=S)NNC(N)=S
inactive: caspase-3 activation [1] -0.792% | outcome [2] | caspase-3 activation [3] 0.228% | caspase-3 activation [4] 1.03% | outcome [5] | outcome [6] | Potency [7] | Potency [8] | Potency [9]

O=Cc1c(Cl)cccc1Cl
inactive: caspase-3 activation [1] -0.583% | outcome [2] | caspase-3 activation [3] 5.93% | caspase-3 activation [4] 1.92% | outcome [5] | outcome [6] | Potency [7] | Potency [8] | Potency [9]

C1CCC2OC2C1 (stereo not drawn)
inactive: caspase-3 activation [1] -0.0644% | outcome [2] | caspase-3 activation [3] -0.699% | caspase-3 activation [4] 1.05% | outcome [5] | outcome [6] | Potency [7] | Potency [8] | Potency [9]

Cc1cccc(Br)c1
inactive: caspase-3 activation [1] -0.167% | outcome [2] | caspase-3 activation [3] 0.836% | caspase-3 activation [4] -1.49% | outcome [5] | outcome [6] | Potency [7] | Potency [8] | Potency [9]

Cc1ccc(C)c(O)c1
inactive: caspase-3 activation [1] 0.131% | outcome [2] | caspase-3 activation [3] 0.256% | caspase-3 activation [4] 0.519% | outcome [5] | outcome [6] | Potency [7] | Potency [8] | Potency [9]

CC(C)C=O
inactive: caspase-3 activation [1] 1.06% | outcome [2] | caspase-3 activation [3] 0.472% | caspase-3 activation [4] -1.91% | outcome [5] | outcome [6] | Potency [7] | Potency [8] | Potency [9]

CCCCCCC(=O)O
inactive: caspase-3 activation [1] -0.964% | outcome [2] | caspase-3 activation [3] 0.492% | caspase-3 activation [4] 0.189% | outcome [5] | outcome [6] | Potency [7] | Potency [8] | Potency [9]

O=C(O)c1ccc(Cl)cc1Cl
inactive: caspase-3 activation [1] -1.03% | outcome [2] | caspase-3 activation [3] 0.226% | caspase-3 activation [4] 2.7% | outcome [5] | outcome [6] | Potency [7] | Potency [8] | Potency [9]

O=C(Cl)c1cccc([N+](=O)[O-])c1
inactive: caspase-3 activation [1] -1.19% | outcome [2] | caspase-3 activation [3] 3.32% | caspase-3 activation [4] 0.786% | outcome [5] | outcome [6] | Potency [7] | Potency [8] | Potency [9]

O=C(O)c1c(Cl)cccc1Cl
inactive: caspase-3 activation [1] 0.0651% | outcome [2] | caspase-3 activation [3] -0.197% | caspase-3 activation [4] 0.49% | outcome [5] | outcome [6] | Potency [7] | Potency [8] | Potency [9]

CC(=O)OCCC(C)C
inactive: caspase-3 activation [1] 0.804% | outcome [2] | caspase-3 activation [3] -0.942% | caspase-3 activation [4] -0.0363% | outcome [5] | outcome [6] | Potency [7] | Potency [8] | Potency [9]

c1ccc(Oc2ccccc2)cc1
inactive: caspase-3 activation [1] 0.858% | outcome [2] | caspase-3 activation [3] 0.181% | caspase-3 activation [4] -1.47% | outcome [5] | outcome [6] | Potency [7] | Potency [8] | Potency [9]

CCOCCOCC
inactive: caspase-3 activation [1] 0.404% | outcome [2] | caspase-3 activation [3] 1.77% | caspase-3 activation [4] 4.51% | outcome [5] | outcome [6] | Potency [7] | Potency [8] | Potency [9]
